High-throughput results: PubChem, The Scripps Research Institute Molecular Screening Center
M1 PAM parental – nonselective calcium activators in parental CHO-K1 cells, primary screen, counter-screen for M1 PAM project, cell-based, Fluo-8 calcium fluorescence, full deck, 1536-well | ATP EC20; 0% at ATP EC20, 100% at ATP max | activation, % at 3 µM | hit rate 0.02% among 360,000 | AID 602247, 2012;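 active = activation above the run cutoff, the mean activation of all test compounds plus 3 SD, cut at about 40% in these data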;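 also: peak over basal fluorescence ratio in a 140 s read after ATP addition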
CHRM1 PAM – human M1 muscarinic receptor positive allosteric modulators, primary screen, CHO-K1 cells, Fluo-8 calcium fluorescence, 1536-well | Muscarinic acetylcholine receptor M1 (Homo sapiens), P11229 | CHO-K1 hM1, ACh EC20; 0% = ACh EC20, 100% = maximal ACh | activation, % at 3 µM | hit rate 0.088% among 360,000 | AID 588819, 2011; in the data active = activation above about 19%, passing the limit was not always enough
Target sequence (P11229 whole entry, looked up): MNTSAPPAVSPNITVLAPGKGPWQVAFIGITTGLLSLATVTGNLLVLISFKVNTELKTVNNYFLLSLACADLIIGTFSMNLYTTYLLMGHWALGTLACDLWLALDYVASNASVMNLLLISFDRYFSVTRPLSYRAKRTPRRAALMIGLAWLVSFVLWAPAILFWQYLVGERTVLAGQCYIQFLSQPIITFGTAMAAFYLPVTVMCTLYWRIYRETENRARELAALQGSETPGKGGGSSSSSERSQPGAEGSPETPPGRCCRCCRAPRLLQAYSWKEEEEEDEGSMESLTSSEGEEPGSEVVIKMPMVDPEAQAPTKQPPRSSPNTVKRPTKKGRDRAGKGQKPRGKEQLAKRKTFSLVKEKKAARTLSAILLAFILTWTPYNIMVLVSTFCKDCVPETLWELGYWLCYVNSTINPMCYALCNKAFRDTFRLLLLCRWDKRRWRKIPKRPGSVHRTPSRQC
CHO-K1 Ca ag – counter-screen for M1 agonists: effect in parental CHO-K1 cells; Fluo-8 calcium fluorescence; scaled to maximal ATP response, vehicle zero; activation, % at 3 µM; hit rate 0.48% among 360,000; AID 602248, 2012; in the data active = activation above about 15%;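 also: untransfected CHO-K1 host cells lacking M1 receptor as counterscreen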
M1 antag – human M1 muscarinic receptor antagonists, primary screen, CHO-K1 cells, Fluo-8 calcium fluorescence, 1536-well; hit rate 1.3% among 360,000; Muscarinic acetylcholine receptor M1 (Homo sapiens), P11229; inhibition, % at 3 µM; CHO-K1 hM1, ACh EC80 antagonist;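 active = percent inhibition above its own plate's cutoff, namely the mean of that plate's compound wells plus 3 SD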;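 also: peak over basal fluorescence ratio during 140 s after agonist addition; 0% = ACh EC80 plus DMSO and 100% = DMSO alone without agonist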
CHRM1 agonist – human M1 muscarinic receptor agonists, primary screen, Fluo-8 calcium fluorescence, CHO-K1 cells, HTS; Muscarinic acetylcholine receptor M1 (Homo sapiens), P11229; CHO-K1 hM1, agonist mode; 0% DMSO, 100% acetylcholine EC100; activation, % at 3 µM; hit rate 0.33% among 360,000; AID 588814, 2011;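 active = activation above the run's mean compound activation plus 3 SD, cut at about 16% in these data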;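 also: peak over basal fluorescence ratio within a 140 s kinetic read after compound addition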
CHO-K1 Ca antag – nonselective inhibitor or artifact in parental CHO-K1 cells; ATP-induced calcium, Fluo-8 fluorescence; hit rate 0.6% among 360,000; AID 602250; inhibition, % at 3 µM;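 active = inhibition above a per-plate cutoff, the plate's mean sample inhibition plus 3 SD, cut at about 24% in these data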;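 also: 0% = DMSO plus EC80 ATP and 100% = DMSO alone without ATP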
* marks the source's active call; other numbers are inactive results. In the library only some 2.4% were active in any assay of this set; here they are far more common.

SMILES	M1 PAM parental	CHRM1 PAM	CHO-K1 Ca ag	M1 antag	CHRM1 agonist	CHO-K1 Ca antag
CCN1CCN(CCCNC(=O)c2ccc(/C=C3/Sc4ccccc4N(Cc4ccccc4F)C3=O)cc2)CC1	18	-17	7	29*	-3	-13
C[C@H](CO)N1C[C@H](C)[C@@H](CN(C)C(=O)Nc2ccc3c(c2)OCO3)Oc2ccc(NC(=O)Cn3cnnn3)cc2C1=O	3	-4	1	9	-4	-8
CCOC(=O)C1(Cc2ccc(Cl)cc2)CCN(C(C)Cc2ccc(O)c(OC)c2)CC1 (stereo not given)	0	-17	9	39*	-5	19
CN(CC(=O)Nc1ccccc1Br)C(=O)COc1cccc2c1OC(C)(C)C2	25	11	3	-14	-1	-19
CC(C)[C@H](NC(=O)c1c(F)cccc1F)C(=O)Nc1cccc(Br)c1	3	5	19*	-6	-2	6
CC(C)(C)OC(=O)CNC(=O)c1[nH]cnc1C(=O)NCCCCCNC(=O)OC(C)(C)C	-2	-21	17*	30	-1	-5
Cc1ccc(C)c(C(=O)OCC(=O)Nc2ccc(N3CCOCC3)cc2)c1	12	25*	1	-24	3	-19
COC(=O)c1cnc(Nc2nc(C(N)Cc3ccccc3)cs2)nc1C(F)(F)F (stereo not given)	7	26*	1	-12	15	7
CCN1CCCC1CNCc1cccc(OC)c1OCc1ccccc1 (stereo not given)	21	-19	0	24	-7	-11
Brc1ccccc1OCCCN1CCCCCC1	22	-2	1	0	-8	-21
COc1ccccc1NC(=O)C(C)OC(=O)CCCc1c[nH]c2ccccc12 (stereo not given)	3	-3	0	8	-1	6
Cc1ccc(C(=O)N2CCc3cc4c(cc3C2C)OCCCO4)cc1 (stereo not given)	17	-12	5	13	-4	-16
CCN1/C(=C2\C(=O)N(c3ccccc3)N=C2C)C=Cc2cc(C)ccc21	-11	-14	24*	11	20*	15
COc1ccc(NC(=O)NCCCN2CCC(Cc3ccccc3)CC2)cc1	-1	-2	1	-1	-8	-1
CSc1ccc(OC2(C)CCN(Cc3ccccc3)C2)cc1 (stereo not given)	-12	-22	0	28*	-8	-1
CCc1nc2c(OCc3c(C)noc3C)cccn2c1N(C=O)Cc1ccc(OC)cc1	41*	6	-1	-14	-4	-10
CN(C(=O)CSc1nnc(C2CC2)n1C1CC1)C1(C#N)CCCCC1	-6	10	0	-11	0	-4
COc1ccc(-c2nc(N3CCCCCC3)sc2C(=O)c2ccccc2)cc1	4	-3	4	-8	-3	52*
COc1ccc2nc3c(cc2c1)c(NC(=O)C1CCCO1)nn3CC(C)C (stereo not given)	-7	-5	1	-2	-2	26*
CC(OC(=O)c1ccc(F)c(S(=O)(=O)N2CCOCC2)c1)C(=O)NC1CCCC1 (stereo not given)	-11	4	0	-7	-2	27*
CCN(C(=O)C1CCN(c2nc(-c3ccc(OC)cc3)no2)CC1)c1ccc(OC)cc1	12	-21	6	42*	4	10
C=CCN1C(=O)/C(=C/c2ccc(OCC(=O)O)cc2)S/C1=N/c1nccs1	13	2	0	1	-5	-12
O=C(O)c1cccc2c1-c1ccccc1/C2=N\Nc1ccccc1	8	9	0	-11	-3	-17
CSc1nnc2c3ccccc3n(CCc3ccccc3)c2n1	-7	4	0	3	0	19
CCC(=O)c1ccc(OC(=O)c2ccc(Br)o2)cc1	0	-12	43*	11	81*	0
SMILES	M1 PAM parental	CHRM1 PAM	CHO-K1 Ca ag	M1 antag	CHRM1 agonist	CHO-K1 Ca antag
COC(=O)c1c(C)[nH]c(C(=O)C(C)OC(=O)c2ccco2)c1C (stereo not given)	11	3	2	4	-1	-15
CC(=O)Nc1ccc(NC(=O)c2csc([C@@H]3C[C@H](O)[C@@H](CO)O3)n2)cc1	12	2	6	-3	-1	-5
CS(=O)(=O)c1ccc(Cl)c(NC(=O)CNC(=O)c2ccc3c(c2)OCO3)c1	7	0	1	-9	-4	-7
O=C(c1ccco1)N1CCN(C(=O)c2ccc(Br)o2)CC1	16	7	1	-12	-4	-4
COc1ccc(NS(=O)(=O)c2ccc(C(=O)N3CCN(c4ccc(F)cc4)CC3)cc2)cc1	-7	-15	16*	28	9	1
CCOC(=O)C1CCN(Cc2ccc(C(=O)OC)cc2)CC1	14	-20	0	67*	43*	-16
Cc1cc2ncn(/N=C/c3ccc([N+](=O)[O-])o3)c2cc1C	-2	23	0	-38	5	2
COc1ccc(-c2cnc3c(NC=O)cc(-c4ccccc4OC)cn23)cc1OC	25	-5	6	5	5	-13
O=C(C1CCC(=O)N(C2CCCC2)C1)N1CCC(Oc2ccccc2Cl)CC1 (stereo not given)	-14	-1	3	5	-1	5
COC(=O)c1sc(S(=O)(=O)N2CCCCC2)c(C(=O)OC)c1C	12	-27	0	21*	-6	-3
CCc1nc2ccc(C(=O)Nc3cccc(OCC(=O)N(C)C)c3)cn2c1N(C)Cc1cc2ccccc2s1	-4	-25	8	50*	-1	9
N#CC1=C(N)Oc2cc(N)ccc2C1c1cccc(F)c1 (stereo not given)	22	8	2	-9	-4	-13
COc1ccccc1C(=O)COC(=O)Cn1nc(C)c([N+](=O)[O-])c1C	9	8	7	-4	-2	9
O=[N+]([O-])c1ccccc1/C=C/CN1CCCCC1	17	-21	0	45*	-8	-8
CCCCCCN1C=CC(=C/C=C(\C#N)C(=O)OCC)C=C1	-16	-38	73*	60*	150*	43*
